GLP-1R agonist: GLP-1 receptor (human) agonism | P43220 | HEK293 GLP-1R CRE-luciferase, luminescence, 4-6 h; cells express a hypersensitive GLP-1R form | AID 624172 | 380,000 compounds, 0.007% hits | Potency, µM (titrated, usually from 45.6 µM), most hits filed as activators
rTrxR1 inhibitor: inhibitors of rat thioredoxin reductase 1. recombinant rTrxR1, NADPH fluorescence consumption, selenite substrate. Potency, µM (top dose mostly 114 µM), most hits filed as inhibitors. O89049. 390,000 compounds, 1% hits; also: nearly all actives have a fitted effect of over 65% in size
Target sequence (O89049 whole entry, looked up): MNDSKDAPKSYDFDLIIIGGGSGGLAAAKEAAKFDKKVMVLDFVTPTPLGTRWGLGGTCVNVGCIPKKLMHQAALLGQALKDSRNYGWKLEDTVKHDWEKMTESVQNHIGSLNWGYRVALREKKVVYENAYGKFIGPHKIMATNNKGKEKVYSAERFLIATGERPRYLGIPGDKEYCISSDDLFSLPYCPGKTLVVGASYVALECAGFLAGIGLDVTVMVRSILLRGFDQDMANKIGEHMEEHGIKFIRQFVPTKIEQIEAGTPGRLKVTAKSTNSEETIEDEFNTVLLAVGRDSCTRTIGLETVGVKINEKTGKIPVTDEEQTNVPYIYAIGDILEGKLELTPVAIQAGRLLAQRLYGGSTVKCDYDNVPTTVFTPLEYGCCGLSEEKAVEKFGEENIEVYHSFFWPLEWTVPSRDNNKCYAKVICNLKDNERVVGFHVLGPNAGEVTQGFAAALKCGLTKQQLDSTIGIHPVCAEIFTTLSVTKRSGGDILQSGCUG
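Rat TrxR1 (90 nM in the dispensed reagent) was pre-reduced with 400 uM NADPH for 5 min at room temperature, then incubated with compound for 15 min. After 400 uM selenite was added, NADPH fluorescence (Ex 340/Em 450 nm) was followed for 8 min.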
GLP-1R inv ag: acts as inverse agonist at human GLP-1 receptor. P43220. HEK293 GLP-1R CRE-luciferase, luminescence, 24 h; GLP-1R form is constitutively active. Potency, µM (top dose mostly 38.3 µM), usual class: inhibitors. 410,000 compounds, 1.6% hits; also: nearly all actives have a fitted effect of over 55% in size
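Using stably transfected HEK293 (constitutively active GLP-1R, cAMP-luciferase reporter), compounds were incubated 24 hr and luciferase measured by luminescence.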
HEK293 tox: cytotoxic in the GLP-1 receptor inverse agonist counter-screen. Potency, µM (highest dose often 38.3 µM), most hits filed as inhibitors. HEK293 cAMP-luciferase reporter cells, luminescence, 24 h. 410,000 compounds, 0.13% hits;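 also: loss of luciferase light is scored as toxicity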
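Compound-treated cells are incubated 24 hr at 37 deg C under 5% CO2 after a 12 hour attachment period, then luciferase detection reagent is added and luminescence is measured following 12 min at room temperature; lowered signal indicates toxicity.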
mIDH1 inhibitor: inhibitors of human mutant IDH1 R132H; IDH1-R132H enzyme, NADPH consumption, diaphorase/resazurin fluorescence; Potency, µM (top dose mostly 76.6 µM), actives largely listed as inhibitors; 390,000 compounds, 0.093% hits; also: nearly all actives have a fitted effect of over 65% in size
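IDH1-R132H (0.5 ug/mL dispensed) in pH 7.5 Tris buffer was preincubated 30 min with compound, then given a substrate mix of 0.016 mM NADPH and 2 mM alpha-KG for 80 min at room temperature; remaining NADPH was read by diaphorase/resazurin fluorescence.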
TrxR1 substrate: substrates of rat thioredoxin reductase 1; O89049; purified TrxR1 substrate turnover, NADPH consumption readout; Potency, µM (doses to about 114 µM); 390,000 compounds, 0.01% hits; also: nearly all actives have a fitted effect of over 50% in size
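Rat TrxR1, dispensed at 90 nM, was prereduced with 400 uM NADPH (final) for 5 min at ~22 deg C, then incubated with compound 15 min before 400 uM selenite. A first-read NADPH fluorescence drop versus no-compound background flagged substrates.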
Hits are given with their value; - = inactive; ? = inconclusive; . = no result given; [ ] = dose if it differs, or a comment. A selection: hits, their analogues and other compounds. The true share with any hit is near 2.7%. Calls follow the shape of the dose curve; as a rule, active = well fitted curve in the direction sought with a large enough effect; inconclusive = small, poorly fitted or top-dose-only effect, or another doubt; inactive = no such curve, though single readings can be large; an effect the other way counts as inactive or inconclusive.

SMILES	GLP-1R agonist	rTrxR1 inhibitor	GLP-1R inv ag	HEK293 tox	mIDH1 inhibitor	TrxR1 substrate
COc1ccc(OC)c2c1C(=O)C(Cl)=C(Cl)C2=O	-	0.16µM	?	?	-	-
Cc1cc(C)nc(NC(=O)/C=C/c2ccccc2Cl)n1	-	-	-	-	-	-
BrC(=C\c1ccccc1)/C=N/Nc1ccc2nncn2n1	-	18µM	-	-	-	-
Cc1ccc(CCNC(=O)CS(=O)Cc2nc(-c3cccs3)oc2C)cc1 (configuration not stated)	-	14µM	-	-	-	-
CCC1(c2ccccc2)NC(=O)N(CC(=O)Nc2ccc3c(c2)CCC3)C1=O (configuration not stated)	-	.	?	-	-	.
CCN1CCN(c2nc(-c3ccccn3)nc3ccccc23)CC1	-	-	?	?	-	-
[NH-]CCC([O-])=NC(Cc1cnc[nH]1)C(=O)[O-].[Zn+2] (configuration not stated)	-	.	.	.	.	.
CCC[n+]1c(/C=C/c2c(OC)cc(OC)cc2OC)ccc2ccccc21	.	-	.	.	.	-
CC(NC(=O)c1ccc2nc(Cc3ccccc3)oc2c1)c1ccccc1 (configuration not stated)	.	-	-	-	-	-
c1ccc(C[n+]2c(-c3ccccc3)csc2Nc2ccccc2)cc1	-	-	-	-	-	-
CCN(CC)CC(C)(C)C(=O)/C=C/c1ccc(/C=C/C(=O)C(C)(C)CN(CC)CC)cc1	-	2µM	?	?	-	-
O=C(c1nnsc1S(=O)c1ccc(Cl)cc1)N1CCOCC1 (configuration not stated)	-	3.5µM	?	?	-	-
CC(=C\c1ccccc1)/C=C1/SC(=O)N(CCCC(=O)Nc2ccc(C(=O)O)cc2)C1=O	-	-	-	-	-	-
Cc1cc(C(=O)CCl)c(C)n1CCc1ccc(Cl)cc1	-	7.94µM	?	?	?	-
CCCCCCCCCCCCCCCC[n+]1ccc(C)cc1	.	-	.	.	.	-
O=C(Nc1ccc2nc(SCC(=O)N3CCOCC3)sc2c1)c1ccc(F)cc1	.	-	-	-	-	-
O=C(c1nnsc1S(=O)(=O)c1ccc(Cl)cc1)N1CCOCC1	-	?	?	-[7.66 µM]	-	-
CCc1ccc(C(C(=O)NCc2ccc(OC)cc2)N(CCOC)C(=O)Cc2cccs2)cc1 (configuration not stated)	-	-	10µM	?	-	-
Cc1ccccc1Nc1c(-c2ccc(N3CCOCC3)cc2)nc2ccc(Cl)cn12	.	-	10µM	-	-	-
C(=N\Nc1ccc2nncn2n1)/c1ccco1	-	-	-	-	-	-
C[C@@H]1CN([C@H](C)CO)C(=O)Cc2cc(NC(=O)CCC(F)(F)F)ccc2O[C@@H]1CN(C)C(=O)Nc1ccccc1	-	-	-	-	-	-
Cc1ccc(CNc2ccc3cc(S(=O)(=O)N4CCCCC4)ccc3n2)cc1	.	-	-	-	-	-
O=[N+]([O-])c1ccc2c(c1)Cc1cc(F)ccc1-2	-	-	-	-	-	-
CCOc1ccc(C(=O)CCC(=O)Nc2ccc(C)c(S(=O)(=O)N3CCCCC3)c2)cc1	-	-	?	-	-	-
COc1cc2c(cc1OC)n(CC(=O)c1cc(C)ccc1C)c(=O)n1nc(CCn3nc(C)cc3C)nc21	.	-	-	-	-	-
SMILES	GLP-1R agonist	rTrxR1 inhibitor	GLP-1R inv ag	HEK293 tox	mIDH1 inhibitor	TrxR1 substrate
CC(C)OC(=O)/C(=C\c1cccc2ccccc12)NC(=O)c1ccccc1	-	-	10µM	-	-	-
Cc1cc(C)n(-c2nc3ccccc3c(=O)n2OCC#N)n1	-	-	3.2µM	?	-	-
Cc1ccc(C)c(-c2[nH]ncc2CN2CCCC(CO)(Cc3ccccc3C)C2)c1 (configuration not stated)	-	-	10µM	?	-	-
Cc1ccc(C(=O)NCC(=O)OCC(=O)c2ccc3ccccc3c2)cc1	.	-	.	.	.	-
S=C1Cc2ccccc2N1	-	-[0.457 µM]	1µM	-	37µM	?
Cc1ccc(-c2[nH]c3c(c2-c2c(-n4cccc4)n(C)c(=O)[nH]c2=O)c(=O)[nH]c(=O)n3C)cc1	.	-	-	-	-	-
Cc1ccc2nc(SCC(=O)NC3CCCc4ccccc43)[nH]c2c1 (configuration not stated)	-	-	8.91µM	-	-	-
CCN1CCN(S(=O)(=O)c2ccc(Cl)c(C(=O)Nc3ccccc3N3CCCCC3)c2)CC1	-	-	10µM	-	-	-
O=C(NC1CCCC1)c1ccc2c(c1)N(Cc1ccccc1F)C(=O)c1ccccc1S2	.	-	?	-	-	-
O=[S+]([O-])([O-])c1ccc2c(c1)cc([S+](=O)([O-])[O-])c1nn(-c3ccc(/C=C/c4ccc(-n5nc6c([S+](=O)([O-])[O-])cc7cc([S+](=O)([O-])[O-])ccc7c6n5)cc4[S+](=O)([O-])[O-])c([S+](=O)([O-])[O-])c3)nc12	.	-	.	.	.	-
C=CCNC(=S)N/N=C/c1ccc(C(C)(C)C)cc1	-	-	3.5µM	?	-	-
Oc1ccc(-c2cnc3c(Nc4cccc(OC(F)(F)C(F)F)c4)nccn23)cc1	-	.	?	-	.	.
O=C(C[n+]1cccc(NC(=O)c2ccccc2)c1)c1cccc([N+](=O)[O-])c1	-	-	-	-	-	-
CCOc1ccc(-c2cc3cc(OC)c(OC)cc3c(C)n2)cc1	-	-	-	-	-	-
Cc1sc(-c2cc3ccccc3oc2=O)nc1-c1ccc(Cl)cc1	.	-	-	-	-	-
CN1CCN(CCOc2ccc(Cc3ccccc3)cc2)CC1	-	-	11.2µM	-	-	-
Cc1cc(C)cc(Nc2cc(C(=O)NCCCN(Cc3ccccc3)C(C)C)c3ccccc3n2)c1	.	-	5.6µM	?	-	-
O=C(c1ccc(F)cc1)C(CCCCCC(CN1CCOCC1)C(=O)c1ccc(F)cc1)CN1CCOCC1 (configuration not stated)	-	-	10µM	-	-	-
C1=C(c2ccccc2)Nc2ncnn2C1c1ccccc1 (configuration not stated)	-	32µM	-	-	-	-
O=C(Cc1ccc(F)cc1)NCCS(=O)(=O)N1CCN(c2cccc(Cl)c2)CC1	-	-	10µM	-	-	-
O=C(NNC(=O)c1ccccc1OCc1ccccc1)c1ccccc1F	-	-	?	-	-	-
CCCCCCCOc1ccc(CC(=O)NO)cc1	.	-	.	.	.	-
CCOC(=O)c1cc(-c2ccc(F)cc2)n(CCC(=O)Nc2ccccc2OC)c1C	.	-	10µM	-	-	-
CCOC(=O)C1=CN(Cc2ccco2)S(=O)(=O)N(C)C1c1ccc2ccccc2c1 (configuration not stated)	-	-	10µM	-	-	-
COc1ccc(NC(=O)c2cc(C)nc3c2c(C)nn3-c2cccc(Cl)c2C)c(OC)c1	.	-	-	-	-	-

Compound activity: PubChem, National Center for Advancing Translational Sciences (NCATS)
